# G9a block = blocks human histone lysine methyltransferase G9a | Q96KQ7 | G9a H3K9 monomethylation, AlphaScreen, 2 h | Potency, µM (titrated, usually from 102 µM), for inactives: at the highest dose activity, negative = inhibition, usual class: inhibitors | actives 8.8% (n = 350,000); note: potency is the fitted concentration of half-maximal effect; % is set by controls: 0 for no effect and ±100 for the full control effect; nearly all actives have a fitted effect of over 75% in size
#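 Step 1: enzyme (final 20 nM) with compound, 15 min RT. Step 2: substrate peptide 500 nM and SAM 20 uM, 2 h RT. Step 3: anti-H3K9me1 antibody and AlphaScreen beads, 10 min, then plate read.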
# PLK1 PBD block = inhibitors of human PLK1 polo-box domain binding; P53350; Potency, µM, inactives show max response, negative = inhibition, actives largely listed as inhibitors; Plk1 PBD binding of FITC phosphopeptide, fluorescence polarization; actives 2.8% (n = 360,000); note: potency is the fitted concentration of half-maximal effect; series mostly up to about 57 µM; % is set by controls: 0 for no effect and ±100 for the full control effect; nearly all actives have a fitted effect of over 65% in size
# BAZ2B block = inhibitors of human BAZ2B bromodomain | Q9UIF8 | AlphaScreen BAZ2B-H3K14Ac peptide displacement | Potency, µM (highest dose often 114 µM), for inactives: at the highest dose activity change, negative = inhibition, usual class: inhibitors | actives 4.4% (n = 360,000); note: potency is the fitted concentration of half-maximal effect; % is set by controls: 0 for no effect and ±100 for the full control effect; nearly all actives have a fitted effect of over 60% in size
#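 AlphaScreen displacement: compounds (up to 110uM) incubated 30 min at room temperature with a preformed 50 nM BAZ2B/50 nM biotinylated H3K14Ac peptide complex in PBS pH 7.4 with Tween-20. Donor and acceptor beads at 10 ug/mL final added, 20 min light-protected before reading.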
# JMJD2A Tudor inh = inhibitors of human JMJD2A Tudor domain | O75164 | AlphaScreen JMJD2A-Tudor / H3K4me3 peptide binding | Potency, µM (titrated, usually from 114 µM), for the others: top-dose activity change, negative = inhibition, actives largely listed as inhibitors | AID 504339 | actives 4.4% (n = 390,000); note: potency is the fitted concentration of half-maximal effect; % is set by controls: 0 for no effect and ±100 for the full control effect; nearly all actives have a fitted effect of over 50% in size
# PI5P4K alpha inh = blocks human PI5P4K alpha kinase activity | PI5P4Kalpha enzyme, ADP-Glo luminescence, 60 min; active compounds read low | max response, % | actives 1.2% (n = 330,000) | P48426; active = max response of -50% or lower; inconclusive = between -30% and -50%; inactive = -30% or higher; note: value at the top dose of about 77 µM; % is set by controls: 0 for no effect and ±100 for the full control effect
#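 Compounds were pin-transferred onto PI5P4Kalpha and substrate in HEPES pH 7.4 buffer with EGTA, CHAPS and 5% DMSO. ATP (5 microM final) started the reaction, which ran 60 minutes at room temperature before ADP-Glo detection.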
# HP1b binding inh = HP1-beta chromodomain-methylated histone interaction inhibition. P83916. AlphaScreen HP1-beta / biotin-H3K9me3 peptide binding. Potency, µM (highest dose often 114 µM), for the others: at the highest dose activity change, negative = inhibition, usual class: inhibitors. actives 0.56% (n = 390,000); note: potency is the fitted concentration of half-maximal effect; nearly all actives have a fitted effect of over 70% in size
#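 HP1-beta protein (50 nM final) preincubated 30 min at room temperature with biotinylated H3(1-18)K9me3 peptide (50 nM) in PBS pH 7.4, 0.01% Tween-20, then compound added for 30 min. AlphaScreen streptavidin donor/nickel chelate acceptor beads (10 ug/mL final), 30 min dark, luminescence read.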
# Starred values were filed as active, the others as inactive; ? = inconclusive; . = no result shown; [ ] = remark or other dose. Sampled rows, rich in hits. Any-hit rate of the full collection: about 12%. Unless noted, calls come from the whole dose curve; as a rule, active = well fitted curve in the direction sought with a large enough effect; inconclusive = small, poorly fitted or top-dose-only effect, or another doubt; inactive = no such curve, though single readings can be large; an effect the other way counts as inactive or inconclusive.
SMILES,G9a block,PLK1 PBD block,BAZ2B block,JMJD2A Tudor inh,PI5P4K alpha inh,HP1b binding inh
COc1ccccc1NC(=O)c1c(NC(=O)Cc2ccccc2)sc2c1CCC(C(C)(C)C)C2 (stereo not drawn),-46.3%[59 µM],.,3.0%,10.0%,.,32.9%
CCCCCCN1C[C@H](n2cc(COC(=O)c3ccccc3)nn2)[C@@H](O)C[C@@H]1c1ccc(C)cc1,.,3.7%,.,.,22.3,.
CCC(c1nnnn1-c1ccc2c(c1)OCCO2)N1CCN(C/C=C/c2ccccc2)CC1 (stereo not drawn),.,-3.6%,.,.,2.5,.
CCN(CC)C(=S)SCC(=O)c1ccc(F)cc1,?,29.9µM*,55.9%,-16.8%[11.4 µM],-1.2,52.3%
COc1ccc(N2CCN(C(=O)CCc3c(C)nc4cc(-c5ccc(OC)cc5OC)nn4c3C)CC2)cc1,?,.,17.8µM*,-14.8%,.,4.3%
Fc1ccc(N2CCN(C(c3cccs3)c3nnnn3CCc3ccccc3)CC2)cc1 (stereo not drawn),-8.0%[59 µM],23.8µM*,-0.2%,-26.7%[11.4 µM],5.8,-24.2%
CCNC(=S)Nc1ccc2c(c1)c(=O)n(C)n2CC=C(C)C,.,21.2µM*,.,.,-6.1,.
Cc1ccc2c(c1)c1c3n2CCN(C(=O)Cn2c(-c4ccccc4)noc2=O)C3CCC1 (stereo not drawn),-11.0%,-3.0%,6.8%,-34.5%,.,-3.8%
CC(C)c1cnc2c(c1SCC(=O)NCc1ccccc1)c(=O)n(C)c(=O)n2C,13.7%[59 µM],.,12.0%,-17.2%,.,12.7%[57 µM]
c1ccc(-c2onc(-c3ccco3)c2-c2ccc3[nH]ccc3c2)cc1,39.8µM*,-19.9%,?,?,-18.1,-3.6%
CCOC(=O)C1CCN(C(=O)c2ccccc2NC(=O)c2ccc(Cl)cc2)CC1,3.9%[59 µM],15µM*,5.9%,?,-9.0,?
O=C1C(=Cc2cccs2)C(=O)c2ccccc21,-45.0%[59 µM],8.44µM*,-30.1%,-31.4%,9.2,-5.3%
COCC(=O)N(Cc1cc2cc(OC)ccc2[nH]c1=O)c1ccccc1OC,-27.8%,-1.6%,5.4%,8.3%,5.6,25.6%
CCOc1ccc(Nc2cc(C)nc3nncn23)cc1,-14.1%[59 µM],.,-1.8%,-12.9%,.,7.7%
C=CCn1c(C)c(/C=C/c2cc[n+](C)cc2)c2ccccc21,44.7µM*,65.8%,3.4%,-8.3%,-1.5,23.9%
Cc1cccc(CC(=O)Nc2ccc3nc(N4CCC(C)CC4)cc(C)c3c2)c1,17.8%[59 µM],.,22.0%,16.0%,.,85.4%
CSc1nsc(/C=C/Nc2ccc(Cl)cc2)c1C#N,-17.7%[12.7 µM],5.5%,?,-29.0%,-0.9,11.4%
NS(=O)(=O)c1ccc(O)c(NC(=O)c2ccc([N+](=O)[O-])o2)c1,?,4.23µM*,-15.8%,50.1µM*,?,44.7µM*
Cc1ccc(CN(C(=O)c2ccccc2F)c2ccccn2)o1,-30.5%[59 µM],.,?,-26.2%,.,10.2%
COc1cc(/C=C2/S/C(=N/S(=O)(=O)c3ccccc3)NC2=O)c([N+](=O)[O-])cc1OC,-11.8%[12.7 µM],26.7µM*,70.8µM*,-27.6%[57.1 µM],?,-3.8%
Cc1ccc(Sc2c(C)nn(-c3ccccc3)c2OC(=O)C(C)(C)C)cc1,10µM*,.,16.8%,25.6%,.,109.3%
CN1CCN(Cc2coc3c(Cl)cc(Cl)cc3c2=O)CC1,25.1µM*,-16.5%,50.1µM*,8.91µM*,-6.8,?
Cc1ccc(-n2c(O)cnc2Nc2nc(C)cc(C)n2)cc1,48.0%[12.7 µM],-8.9%,-37.0%,?,-2.3,8.8%
COc1ccc(-c2cc3nc(C)c(CCC(=O)N4CCN(c5ccc(F)cc5)CC4)c(C)n3n2)c(OC)c1,?,.,-15.9%,-26.9%,.,27.7%
CCOc1ccc2nc(N(CCCN(C)C)C(=O)c3ccc(S(=O)(=O)N4CCc5ccccc5C4)cc3)sc2c1,.,-3.1%,-21.6%,-9.0%,3.9,49.5%
O=C(O)c1ccc(NC(=O)c2cccc(C(=O)Nc3ccc(C(=O)O)cc3)n2)cc1,22.4µM*,-11.4%,-33.6%,?,?,57.7%
